Bioassay records as filed in PubChem.
HP1b binding inh: blocks HP1-beta chromodomain binding to methylated histone tails; P83916; AlphaScreen HP1-beta / biotin-H3K9me3 peptide binding; Potency, µM (doses to about 114 µM), hits mostly inhibitors; actives 0.56% (n = 390,000); note: nearly all actives have a fitted effect of over 70% in size
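AlphaScreen: HP1-beta (50 nM) preformed 30 min with biotin-H3(1-18)K9me3 peptide (50 nM) in PBS pH 7.4, 0.01% Tween-20. Compound added for 30 min at RT, then streptavidin donor/nickel chelate acceptor beads (10 ug/mL) for 30 min.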
JMJD2A Tudor: inhibitors of human JMJD2A Tudor domain; AID 504339; AlphaScreen JMJD2A-Tudor / H3K4me3 peptide binding; actives 4.4% (n = 390,000); Potency, µM (doses to about 114 µM), hits mostly inhibitors; note: nearly all actives have a fitted effect of over 50% in size
PI5P4Ka inh: inhibitors of human PI5P4K alpha | max response, % | PI5P4Kalpha enzyme, ADP-Glo luminescence, 60 min; hits give low values | actives 1.2% (n = 330,000) | AID 652105; active = max response of -50% or lower; inconclusive = between -30% and -50%; inactive = -30% or higher; note: value at the top dose of about 77 µM
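Luminescence from ADP-Glo served as readout of PI5P4Kalpha activity in a qHTS format. Reaction: enzyme, substrate, compound, ATP at 5 microM final, 60 min at RT.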
PLK1 PBD inh: inhibitors of human PLK1 polo-box domain binding; P53350; Plk1 PBD binding of FITC phosphopeptide, fluorescence polarization; Potency, µM, hits mostly inhibitors; actives 2.8% (n = 360,000); note: series mostly up to about 57 µM; nearly all actives have a fitted effect of over 65% in size
Target sequence (P53350 whole entry, looked up, the tested form may be a part): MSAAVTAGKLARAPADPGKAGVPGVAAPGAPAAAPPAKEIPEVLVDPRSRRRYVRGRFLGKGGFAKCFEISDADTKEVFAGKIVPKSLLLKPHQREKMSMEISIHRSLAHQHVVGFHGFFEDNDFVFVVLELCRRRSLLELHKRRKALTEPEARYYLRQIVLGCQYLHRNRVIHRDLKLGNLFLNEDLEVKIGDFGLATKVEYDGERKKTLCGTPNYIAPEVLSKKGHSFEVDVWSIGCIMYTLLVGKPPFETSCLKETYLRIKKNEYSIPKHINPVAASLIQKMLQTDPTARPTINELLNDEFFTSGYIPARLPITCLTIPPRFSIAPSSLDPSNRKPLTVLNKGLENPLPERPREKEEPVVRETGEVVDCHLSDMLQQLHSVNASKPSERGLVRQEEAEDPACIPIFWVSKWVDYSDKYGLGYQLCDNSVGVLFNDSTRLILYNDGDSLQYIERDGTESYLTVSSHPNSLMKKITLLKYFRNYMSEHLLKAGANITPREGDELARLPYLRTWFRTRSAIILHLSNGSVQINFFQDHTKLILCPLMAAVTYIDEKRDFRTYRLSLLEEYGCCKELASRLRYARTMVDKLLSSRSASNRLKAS
G9a inh: inhibitors of human histone lysine methyltransferase G9a; Q96KQ7; actives 8.8% (n = 350,000); AID 504332; G9a H3K9 monomethylation, AlphaScreen, 2 h; Potency, µM (highest dose often 102 µM), hits mostly inhibitors; note: nearly all actives have a fitted effect of over 75% in size
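Signal arises when biotinylated H3K9 peptide, once monomethylated, bridges streptavidin donor and antibody-captured acceptor beads. Enzyme at 20 nM was preincubated 15 min with test compounds; peptide 500 nM and SAM 20 uM then reacted for 2 h.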
BAZ2B inh: blocks human BAZ2B. Q9UIF8. AlphaScreen BAZ2B-H3K14Ac peptide displacement. Potency, µM (highest dose often 114 µM), most hits filed as inhibitors. actives 4.4% (n = 360,000); note: nearly all actives have a fitted effect of over 60% in size
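AlphaScreen displacement of biotin-H3(5-23)K14Ac peptide (50 nM final) from BAZ2B (50 nM final) in PBS pH 7.4, 0.01% Tween-20; complex preformed 30 min RT, then compounds (top 110 uM) 30 min RT, beads 20 min dark.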
Each line names hits and unclear results; the compound was inactive in the other large screens. Most compounds without a hit are left out; they make up all but 12% or so of the library. Unless noted, calls come from the whole dose curve; as a rule, active = well fitted curve in the direction sought with a large enough effect; inconclusive = small, poorly fitted or top-dose-only effect, or another doubt; inactive = no such curve, though single readings can be large; an effect the other way counts as inactive or inconclusive.

Cc1ccc(NC(=O)Cn2c(O)c(N=NC(N)=S)c3ccccc32)cc1	none
Cc1ccccc1CNC(=O)CCSCc1cnn(-c2ccccc2)c1-n1cccc1	G9a inh inconclusive (no result: PI5P4Ka inh, PLK1 PBD inh)
CCOc1ccc(CNCc2c(C(=O)O)n(Cc3ccccc3C)c3cc(OC)ccc23)cc1OC	none (no result: PI5P4Ka inh, PLK1 PBD inh)
O=C(Nc1ccccc1C(=O)NC(Cc1ccc(O)cc1)C(=O)O)c1ccccc1 (stereo not drawn)	G9a inh 45µM
CCN(Cc1ccccc1)S(=O)(=O)c1ccc(C(=O)N(CCCN(C)C)c2nc3cc(C)cc(C)c3s2)cc1	HP1b binding inh inconclusive, JMJD2A Tudor inconclusive, G9a inh 25.1µM, BAZ2B inh inconclusive
O=C1C(=O)N(Cc2ccncc2)C(c2cccc(O)c2)/C1=C(\O)c1ccc2c(c1)OCCO2 (stereo not drawn)	G9a inh 45µM, BAZ2B inh inconclusive
COc1ccc(C(=O)CSc2nnc(CNC(=O)c3ccc(OC)cc3)n2C)cc1	JMJD2A Tudor 50µM, G9a inh inconclusive (no result: PI5P4Ka inh)
COc1ccc(O[C@H]2C=C[C@@H](c3ccccc3)O[C@@H]2CO/N=C(\C)CCN2CCCCc3nc(C)c(C)cc32)cc1	G9a inh 39.8µM, BAZ2B inh inconclusive (no result: HP1b binding inh, JMJD2A Tudor, PI5P4Ka inh, PLK1 PBD inh)
Cc1ccccc1-c1nnc(-c2ccccc2)o1	none
Cc1nn(CC(=O)NC(C)C(C)C)c(C)c1S(=O)(=O)N1CCCCC1 (stereo not drawn)	none
CCCn1c(SCc2nc(-c3ccccc3OCC)no2)nnc1-c1ccc(Cl)cc1	none (no result: PI5P4Ka inh, PLK1 PBD inh)
O=C(c1ccc2ccccc2c1)N1CCN(c2ccc(O)cc2)CC1	HP1b binding inh inconclusive, JMJD2A Tudor inconclusive, G9a inh 32µM (no result: PI5P4Ka inh)
C#CCOCCOCCOCCNc1nc(N2CCN(C(=O)C([C@@H](C)O)n3cc([C@@H](N)CCCCN)nn3)CC2)nc(N2CCN(C(=O)[C@H](CCCN=C(N)N)n3cc(C(N)[C@@H](C)CC)nn3)CC2)n1 (stereo partly drawn)	JMJD2A Tudor 56µM (no result: G9a inh, BAZ2B inh)
O=S(=O)(NCCN1CCOCC1)c1ccc(F)c(Cl)c1	JMJD2A Tudor 14µM, PI5P4Ka inh inconclusive, PLK1 PBD inh 3.4µM
CS(=O)(=O)c1ccc(N)cc1	G9a inh 45µM
Cc1cc(C)n2nc(C(=O)N/N=C/c3ccc(Cl)cc3)nc2n1	none
Cc1sc2nc3c(SC(C)C(=O)O)cc(C(=O)c4ccccc4O)cn3c(=O)c2c1C (stereo not drawn)	PI5P4Ka inh inconclusive, PLK1 PBD inh inconclusive, G9a inh 50.1µM, BAZ2B inh inconclusive
CC1CN(c2oc(COc3ccc(Cl)cc3Cl)nc2C#N)CC(C)O1 (stereo not drawn)	JMJD2A Tudor inconclusive, G9a inh inconclusive, BAZ2B inh 35µM
COc1cc(/C=C2/C(=N)N3C(c4ccccc4)=CSC3=NC2=O)ccc1OCC(=O)O	JMJD2A Tudor inconclusive, PI5P4Ka inh -52.4, PLK1 PBD inh inconclusive, BAZ2B inh 50.1µM (no result: G9a inh)
CC(=O)OCC(NC(=O)C(Cc1ccccc1)NC(=O)OC(C)(C)C)C1OC(n2cc(F)c(=O)[nH]c2=O)C(OC(C)=O)C1OC(C)=O (stereo not drawn)	none (no result: PI5P4Ka inh, PLK1 PBD inh, G9a inh, BAZ2B inh)
CN1Cc2cccc3c2C(Cc2ccccc2S3)C1 (stereo not drawn)	JMJD2A Tudor 10µM, G9a inh inconclusive
CC(=O)Nc1cc2nc(C)n(Cc3ccccc3[N+](=O)[O-])c2nc1C	none
O=[N+]([O-])c1cccc(/C([O-])=C(/C(=S)Nc2cccc3ccccc23)[n+]2ccccc2)c1	HP1b binding inh inconclusive, JMJD2A Tudor inconclusive, G9a inh 5.6µM
O=C(O)CCc1ccc(-c2ccccc2)n1CC(=O)O	JMJD2A Tudor inconclusive, G9a inh inconclusive (no result: PI5P4Ka inh)
Cc1noc(C)c1S(=O)(=O)N(C)C[C@H]1Oc2ccc(NS(=O)(=O)c3ccccc3)cc2C(=O)N([C@H](C)CO)C[C@@H]1C	none (no result: G9a inh, BAZ2B inh)
CCOc1ccc(-n2nnnc2SCC(=O)NNC(=O)c2ccco2)cc1	JMJD2A Tudor 22.4µM, PI5P4Ka inh inconclusive, PLK1 PBD inh 11.9µM (no result: G9a inh)
CCCCc1nc2cc(C(=O)N3CCCCC3C(=O)OC)ccc2o1 (stereo not drawn)	JMJD2A Tudor 22µM, PLK1 PBD inh 27µM
CCCC(=O)OC1=C(C(C)=O)N(Cc2ccccc2)S(=O)(=O)c2ccccc21	JMJD2A Tudor inconclusive, G9a inh inconclusive, BAZ2B inh inconclusive (no result: PI5P4Ka inh, PLK1 PBD inh)
COc1ccc(Cc2nc3ccc(C(=O)N4CCCCC4CCO)cc3o2)cc1 (stereo not drawn)	JMJD2A Tudor inconclusive, PLK1 PBD inh 27µM
CCOc1ccccc1-c1c2cc(O)c(=O)cc-2oc2cc(O)c(O)cc12	JMJD2A Tudor 1µM, PI5P4Ka inh -55, G9a inh 10µM, BAZ2B inh 7.1µM
Cc1ccc(NC(=O)CCC(=O)N2Cc3ccccc3Oc3ncccc32)c(C)c1	none (no result: PI5P4Ka inh, PLK1 PBD inh)
CCc1ccc(CNC(=O)CCCN2C(=O)CCn3nc(-c4cccn4C)cc32)cc1	JMJD2A Tudor inconclusive, G9a inh inconclusive, BAZ2B inh inconclusive (no result: PI5P4Ka inh, PLK1 PBD inh)
CSC[C@H](NC(=O)Cc1c(C)c2cc3c(C)c(C)oc3cc2oc1=O)C(=O)N[C@@H](Cc1ccccc1)C(=O)O	none
CCN1C(=O)CC(c2ccco2)Sc2ccccc21 (stereo not drawn)	G9a inh 50µM, BAZ2B inh inconclusive (no result: PI5P4Ka inh)
